Test results: PubChem BioAssay (Tox21)
Inconclusive results are not listed. Entries that show only a call come without a potency. Values without a mark were called inactive. Calls of active or inactive are those of the source. The call rests on the fitted dose curve.

Experiment: qHTS assay to identify small molecule agonists or antagonists of the thyroid stimulating hormone receptor (TSHR) signaling pathway - wild type cell line counter screen (AID 1259384)
Conditions: HEK293 wild type, cAMP HTRF counter-screen; series mostly up to 92.4 µM
From the text: U.S. Tox21 Program National Center for Advancing Translational Sciences [NCATS] NIH Chemical Genomics Center [NCGC] U.S. Environmental Protection Agency [EPA] National Institutes of Environmental Health Sciences [NIEHS] National Toxicology Program [NTP] U.S. Food and Drug Administration [FDA] Tox21 Assay Overview: TSHR is the receptor for thyrotropin (thyroid stimulating hormone or TSH), a member of the glycoprotein hormone family. TSH is released by the anterior pituitary gland and is the main regulator of thyroid gland growth and development. Upon binding circulating thyrotropin, a G-protein signal cascade activates adenylyl cyclase and […] cAMP concentration is increased. cAMP is a key second messenger involved extensively in cellular signal transduction pathways associated with the majority of G-protein coupled receptors (GPCRs). The activation of these GPCRs by neurotransmitters, lipids, nucleotides, peptides and hormones results in the activation or the inhibition of plasma membrane-bound adenylate cyclase through heterotrimeric G-proteins. A cell-based TSHR-Hek293 assay can be used to identify TSHR agonists. To eliminate the false positive compounds identified from screening a cell-based TSHR-Hek293 cell line, cAMP assay in a wild type Hek293 cells was used as a counter screening.
Tox21 Assay Protocol Summary: Hek293 cells (wild type) were dispensed at 800 cells/4 uL/well in 1536-well white plates using a Multidrop dispenser. After the assay plates were incubated at a 37 C/5% CO2 incubator for 18 hrs, 23 nL of compounds dissolved in DMSO, positive controls or DMSO only was transferred to the assay plate by a pin tool, followed by 1 ul medium containing Ro20-1724. After 30 min of incubation at room temperature, 2.5 ul/well of cAMP-d2 and 2.5 ul/well of anti-cAMP-cryptate were added respectively into the assay plates using a Flying Reagent Dispenser. The plates were incubated at room temperature for 1 hr. The fluorescence intensity in the plates was measured using an Envision plate reader. Each test compound was measured at 15 concentrations and in triplicates.
Potency means the concentration at half of the fitted maximal effect.

| Compound | cAMP activity change | Potency |
| --- | --- | --- |
| CCCCNc1ccc(NCCCC)c2c1C(=O)c1ccccc1C2=O | -7.38% [at 18.9 µM, hits give high values] |  |
| C=C1C(CCl)(CCl)C2(Cl)C(Cl)C(Cl)C1(Cl)C2(Cl)Cl (stereo not given) |  | inactive |
| O=C1OC(O)C(C(Cl)Cl)=C1Cl (stereo not given) |  | inactive |
| CCn1c2ccccc2c2ccccc21 |  | inactive |
| Cc1ccc(S(=O)(=O)C(I)I)cc1 |  | 9.69 µM (active) |
| O=C(O)CN(CCCN(CC(=O)O)CC(=O)O)CC(=O)O | 0.161% [at 18.9 µM, hits give high values] |  |
| CCCCCc1ccc(O)cc1 |  | inactive |
| CCCC(C)C=O (stereo not given) |  | inactive |
| N#Cc1ccc(C/C(=N/NC(=O)Nc2ccc(OC(F)(F)F)cc2)c2cccc(C(F)(F)F)c2)cc1 |  | inactive |
| c1ccc(C[P+](c2ccccc2)(c2ccccc2)c2ccccc2)cc1 |  | inactive |
| O=C1OC(=O)c2cc(-c3ccc4c(c3)C(=O)OC4=O)ccc21 |  | inactive |
| Oc1ccc(C2(c3ccc(O)c(C4CCCCC4)c3)CCCCC2)cc1C1CCCCC1 |  | inactive |
| CC(C)(C)c1ccc(OC2CCCCC2O)cc1 (stereo not given) |  | inactive |
| CCc1c(C)cc(N)c(CC)c1N |  | inactive |
| COc1c(Br)cc(Br)c(C)c1Br |  | inactive |
| Brc1cc(Br)cc(Br)c1 |  | inactive |
| S=C1NC=NC2N=CNC12 (stereo not given) |  | inactive |
| CCOC(=O)C1=NN(c2ccc(Cl)cc2Cl)C(C)(C(=O)OCC)C1 (stereo not given) |  | inactive |
| CCOc1nc(F)cc2nc(S(=O)(=O)Nc3c(Cl)cccc3C(=O)OC)nn12 |  | inactive |
| Cn1c(=O)[nH]c2ncn(C)c2c1=O |  | inactive |

| Compound | cAMP activity change | Potency |
| --- | --- | --- |
| CCCCCCCCCCCCN1CCCC1=O |  | inactive |
| CCCCCCCCCCCCS(=O)(=O)Cl | 2.12% [at 18.9 µM, hits give high values] |  |
| Cc1ccc2n[nH]nc2c1 |  | inactive |
| C/C=C/C(=O)C1=C(C)C=CCC1(C)C |  | inactive |
| CCC1(C)C(=O)N(Cl)C(=O)N1Cl (stereo not given) |  | inactive |
| COc1ccc(OC)c(N=Nc2c(O)ccc3ccccc23)c1 |  | inactive |
| CCc1cccc(C)c1N(C(=O)CS(=O)(=O)O)C(C)COC (stereo not given) |  | inactive |
| O=C(c1ccccc1)c1ccc(Cl)cc1 |  | inactive |
| CCN(CCC#N)c1ccc(N=Nc2ccc([N+](=O)[O-])cc2)cc1 |  | inactive |
| COc1cc(OC)nc(NC(=O)NS(=O)(=O)Nc2ccccc2C(=O)N(C)C)n1 |  | inactive |
| O=c1cc[nH]cc1 |  | inactive |
| CC(C)=CCC[C@H](C)CC=O |  | inactive |
| COCCC(=O)OC |  | inactive |
| CCCCCCCCCCCCCCCCCCNC(=O)OC1CCN(C(=O)OC[C@H](COC(=O)N(Cc2cccc[n+]2CC)C(=O)c2ccccc2OC)OC)CC1 |  | inactive |
| C/C=C/C(=O)OCC(C)C |  | inactive |
| C=Cc1ccncc1 |  | inactive |
| O[Si](c1ccccc1)(c1ccccc1)c1ccccc1 |  | inactive |
| CCCCC/C=C\C=C\C(=O)OCC |  | inactive |
| O=C(CCN1CCC(c2ccccc2)C1)c1ccc2c(c1)OCCO2 (stereo not given) |  | inactive |
| C=Cc1ccc(O)c(OC)c1 |  | inactive |
